# Jurkat viability = reduces viability or proliferation of Jurkat cells; Jurkat E6.1 viability, ATP luminescence, 48 h; 1.2% of 56,000 active; inhibition, % at 4 µM; AID 463;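 active = inhibition above the mean inhibition of all tested compounds plus 3 SD, cut at about 28% in these data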
# SK-BR-3 tox 24h = SK-BR-3 proliferation inhibitors. 0.47% of 41,000 active. viability, % at 10 µM. SK-BR-3 viability, CellTiter-Glo ATP luminescence, 24 h; hits give low values;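 active = viability at or below the median of all test compounds minus 3 SD, in both replicates if run twice, cut at about 45% in these data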;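 note: 100% = median untreated cell wells and 0% = median positive control drug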
# Her2 expr inh = Her2 kinase expression inhibition; SKBR-3 HER2 protein level, AlphaScreen, 18-24 h; hits give low values; HER2 level % of control, % at 10 µM; 0.69% of 65,000 active; P04626;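 active = HER2 level under 5% of the carrier-only control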;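 note: 100% = DMSO carrier and 0% = 500 nM PU-H71 HSP90 inhibitor; lower value means stronger loss of Her2 protein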
# An asterisk follows results filed as active; ? = inconclusive; nt = no result shown. Compounds with a hit are over-represented: about 2% of the library has one in this group of screens.
SMILES,Jurkat viability,SK-BR-3 tox 24h,Her2 expr inh
Cc1ccccc1-n1nc2c(c1NC(=O)c1cc3ccccc3oc1=O)CS(=O)C2 (configuration not stated),-5,91,85
CCN=c1scc(-c2ccc3c(c2)NC(=O)CO3)n1N=C1CCCC1,36*,nt,126
CC(=O)C(Sc1nn(C)c(=S)s1)C(=O)Nc1ccccc1 (configuration not stated),4,115,90
CCOc1ccc(-c2cc(CCCC(=O)Nc3cccc(OC)c3)no2)cc1,91*,nt,102
COCc1cc(CN2CCCC2)c(O)c2ncccc12,43*,89,126
O=C1N[C@@H](Cc2cnc[nH]2)C(=O)N2CCC[C@@H]12,nt,96,106
CCn1c(SCC(=O)N2CCOCC2)nc2sc3c(c2c1=O)CCCC3,nt,93,78
CCCCNc1nc2c(c(=O)n(C)c(=O)n2C)n1CCC,7,nt,99
c1ccc(-c2nc(N3CCOCC3)c3ccccc3n2)nc1,0,68,104
COc1ccc(-c2nnc(NC(=O)c3ccccc3C)o2)cc1,43*,nt,59
O=C1C(C2=C(O)c3ccccc3C2=O)=Nc2ccccc21,-5,nt,-16*
CN(C)C(=O)CN(C)S(=O)(=O)c1ccc(Cl)cc1,-4,90,80
COC(=O)C1=C(C)N(c2ccc(S(N)(=O)=O)cc2)C(=O)C1,nt,93,121
CC(C)CC(=O)N1CCN(C(=O)CCC2CCCC2)CC1,-6,nt,121
Cc1cccc(N2CCN(C(=O)c3cc4c(=O)n(C)c5ccccc5c4n3C)CC2C)c1 (configuration not stated),7,nt,61
Cc1c(/C(O)=C2/C(=O)C(=O)N(CCCN3CCOCC3)C2c2ccncc2)cnn1-c1ccccc1 (configuration not stated),nt,91,117
Cn1cccc1C(=O)Nc1nc(-c2ccccn2)cs1,18,nt,113
Cc1ccc(-c2csc(N3CCC(NS(=O)(=O)c4ccc5c(c4)OCCO5)CC3)n2)cc1,11,130,86
Cc1ccc2[nH]c3c(c2c1)CN(C(=O)CN1CCN(c2ccccc2F)CC1)CC3,4,86,61
CCCCN(C)S(=O)(=O)c1ccc(C(=O)Nc2nnc(CSC)o2)cc1,53*,43*,86
O=c1cccc(-c2ccccc2)[nH]1,-2,100,-26*
CCN(CC)S(=O)(=O)c1ccc2c(c1)nc(SCc1nc3ccsc3c(=O)[nH]1)n2CC,6,nt,103
C=CCn1c(SCc2c(C)noc2C)nc2cc(C(=O)O)ccc2c1=O,69*,nt,83
Cc1cc(=O)c2ccccc2[nH]1,0,88,85
CC(C)COC(=O)Cn1cnc2ccc(Br)cc2c1=O,-5,86,75
SMILES,Jurkat viability,SK-BR-3 tox 24h,Her2 expr inh
C=CCn1c(NCCO)nc2c1c(=O)n(C)c(=O)n2C,0,105,95
Oc1ccc(-c2nc(-c3ccc(O)c(O)c3)cs2)cc1,97*,nt,46
COc1ccc(CNC(=O)CSc2nnnn2-c2ccc(O)cc2)cc1,nt,86,69
CCOC(=O)c1ccc(NCc2ccc3c(c2)OCO3)cc1,4,43*,97
COc1ccccc1NS(=O)(=O)c1ccc(NC(C)=O)cc1,-3,106,83
Cc1ccc2[nH]c3c(N4CCN(Cc5ccccc5)CC4)ncnc3c2c1,nt,62,73
O=C(Cc1cccs1)NCC1CCCO1 (configuration not stated),7,35*,89
CCn1c(SCC(=O)N2CCOCC2)nc2oc3c(Cl)cc(Cl)cc3c(=O)c2c1=O,3,98,-1.7*
C=CCN(CC=C)c1nc2ccccc2nc1C(C#N)C(=O)OC(C)C (configuration not stated),nt,75,155
CC(C)Cn1c(Br)nc2c1c(=O)n(CCC#N)c(=O)n2C,6,96,101
CCN(CC)CCCNC(=O)c1cn(CCOC)c(=O)c2c1c1ccccc1n2C,-2,86,91
CC(C)(C)n1ncc2c(=O)n(CC(=O)NCc3ccco3)cnc21,7,nt,71
COc1ccc2sc(NC(=O)CC(C)C)nc2c1,-9,99,-19*
CCCCOC(=O)CCn1[nH]c(=O)c2ccccc2c1=O,0,91,91
C=CCn1c(C)nc2c(c1=O)c1nc3ccccc3nc1n2-c1ccc(C)cc1,nt,106,119
CC1CCN(c2ccccc2N)CC1,-7,102,?
COc1ccccc1-c1nnc(NC(=O)c2ccc(S(=O)(=O)N(C)Cc3ccccc3)cc2)o1,12,65,84
Cc1ccc(C)c(N(CC(=O)NC2CCCCC2)C(=O)CCC(=O)Nc2ccccn2)c1,-9,77,84
CC(OC(=O)c1ccccc1NCc1ccco1)C(=O)Nc1ncc(Cl)cc1Cl (configuration not stated),nt,78,89
Cc1cccc2cc(CN(Cc3nnnn3Cc3ccco3)C3CCCC3)c3nnnn3c12,-1,90,81
CCOc1ccc(/C(O)=C2\C(=O)C(=O)N(c3cc(C)on3)C2c2ccccc2OC)cc1 (configuration not stated),-2,109,-22*
Cc1noc(C)c1C(=O)N1CCc2ccccc2C1,-8,94,-16*
COc1ccc(C(=O)Oc2c(CN3CCOCC3)cc(Cl)c3cccnc23)cc1,16,57,75
CC1CC(C)CN(c2nc3c(c(=O)[nH]c(=O)n3C)n2CCSc2nc3ccccc3o2)C1 (configuration not stated),2,nt,78
COC(=O)c1[nH]c2cc(OC)ccc2c1N,-8,89,80
SMILES,Jurkat viability,SK-BR-3 tox 24h,Her2 expr inh
COc1ccccc1OCCC(=O)OCC(=O)Nc1ncc(Cl)cc1Cl,0,nt,97
CCCCOc1ccc(C(=O)Nc2ccncc2)cc1,91*,77,100
O=C(Cc1ccc(Cl)cc1)Nc1ccc2oc(-c3ccncc3)nc2c1,0,34*,21
O=C(NCc1cccs1)c1noc2c1CCCC2,68*,80,85
COc1ccc(NC(=O)C23CCC(C)(C(=O)C2)C3(C)C)cc1 (configuration not stated),4,nt,69
COc1ccccc1CCn1cnc2c3cc(C)ccc3n(C)c2c1=O,14,85,93
CCC(=O)Nc1nc2cc(OC)ccc2s1,4,86,95
CC(=O)NC1(c2cccc(F)c2)CCN(C(=O)Nc2ccc(C#N)cc2)CC1,nt,nt,121
O=C(CN1CCOc2ccccc21)N1CCCC1,6,nt,80
O=C(Nc1ccc(Cl)cc1)Nc1ccc2c(c1)N1CCN=C1S2,10,89,-8.2*
COc1ccc(-n2nnnc2S(=O)(=O)Cc2ccc(C(=O)O)cc2)cc1,7,110,36
CCCCCn1c(=NC(C)=O)c(C#N)cc2c(=O)n3cccc(C)c3nc21,-3,75,94
c1ccc(-n2nnnc2SCc2cccc3nsnc23)cc1,7,80,93
Cc1cc(C)c(N2C(=NC(=O)CCCC(=O)O)SC3CS(=O)(=O)CC32)c(C)c1 (configuration not stated),-1,98,130
Cn1cc(/C=N/n2cnc3scc(-c4ccccc4)c3c2=O)c2ccccc21,41*,nt,40
CC(C)(C)n1nnnc1C(c1cccs1)N1CCCc2ccccc21 (configuration not stated),1,73,82
COc1ccc(OC)c(C2CC(=O)c3c([nH]c(C(=O)OC(C)C)c3C)C2)c1 (configuration not stated),98*,nt,23
O=C(NCc1cccc(F)c1)c1noc2c1CCCC2,60*,nt,78
CC(NC(=O)C1CCCN(S(=O)(=O)c2cnc[nH]2)C1)c1ccccc1 (configuration not stated),3,nt,106
CCOc1ccc(CC(=O)Nc2c(C(N)=O)oc3ccccc23)cc1OCC,-2,34*,112
O=C(NCc1ccccc1)c1noc2c1CCCC2,56*,95,82
